Drawing on PubChem BioAssay (NCATS), this text covers Potency and outcome for 30 compounds.

Each structure is given as a SMILES string. Where “and” joins values, the source holds several entries; their conditions need not be identical. Identical values can stand only once. Records with an inconclusive call do not appear. Calls of active or inactive are those of the source. Unless noted, calls come from the whole dose curve; as a rule, active = well fitted curve in the direction sought with a large enough effect; inconclusive = small, poorly fitted or top-dose-only effect, or another doubt; inactive = no such curve, though single readings can be large; an effect the other way counts as inactive or inconclusive.

Sequence of Cytochrome P450 2D6 (Homo sapiens) (P10635 whole entry, looked up): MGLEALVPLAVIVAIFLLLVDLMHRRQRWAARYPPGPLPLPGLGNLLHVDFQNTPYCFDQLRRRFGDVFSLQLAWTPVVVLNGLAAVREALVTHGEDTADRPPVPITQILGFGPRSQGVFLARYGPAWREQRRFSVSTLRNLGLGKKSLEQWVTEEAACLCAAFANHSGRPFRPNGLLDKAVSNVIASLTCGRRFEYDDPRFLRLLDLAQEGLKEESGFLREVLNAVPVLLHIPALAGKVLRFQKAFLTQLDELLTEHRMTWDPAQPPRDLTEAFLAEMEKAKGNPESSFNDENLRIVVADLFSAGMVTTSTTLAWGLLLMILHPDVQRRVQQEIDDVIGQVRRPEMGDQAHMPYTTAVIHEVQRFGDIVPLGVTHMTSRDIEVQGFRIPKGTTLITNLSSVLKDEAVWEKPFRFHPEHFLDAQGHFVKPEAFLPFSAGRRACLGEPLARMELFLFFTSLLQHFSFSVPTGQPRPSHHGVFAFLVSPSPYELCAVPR

The first experiment concerns the target Cytochrome P450 2D6 (Homo sapiens) (UniProt P10635). Description: Cytochrome P450 family 2 subfamily D member 6 (CYP2D6) small molecule antagonists: luciferase biochemical (cell-free) qHTS assay (AID 1645840; active = well fitted curve in the direction sought with a large enough effect in the repeat runs; an effect the other way counts as inactive or inconclusive; note: nearly all actives have a fitted effect of over 55% in size; note: potency is the fitted concentration of half-maximal effect). The conditions noted are these: P450-Glo CYP2D6 enzyme, luciferin luminescence, 1 h; series mostly up to 57.4 µM. In outline: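 P450-Glo luminescent screen: recombinant CYP2D6 enzyme–proluciferin substrate mix preincubated with compound 10 min at room temperature, then NADPH regeneration added for 1 h at room temperature. Detection reagent added for 20 min; luciferin light read as relative luminescence units.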
In the case of `COc1ccc2cc(-c3nc(-c4ccc(S(C)=O)cc4)[nH]c3-c3ccncc3)ccc2c1` (stereo unspecified), the Potency was 3.38 µM (active).
Consider `Cc1ccc(Nc2cc(-c3cccc(N4C(=O)c5ccccc5C4=O)c3)ncn2)cc1NS(C)(=O)=O`, for which the Potency entry is “inactive”.
On to `COCCOC(=O)C1=C(C)NC2=C(C(=O)CC(c3ccccc3OC)C2)C1c1cccc(O)c1` (stereo unspecified), for which the Potency was 10.7 µM (active).
Take `c1ccc2c(-c3cnn4cc(-c5ccc(N6CCNCC6)cc5)cnc34)ccnc2c1`: the Potency result is “inactive”.
The same measure, in the same setting: with `COc1ccc2c(Oc3ccc(NC(=O)c4c(C)n(CC(C)(C)O)n(-c5ccccc5)c4=O)nc3)ccnc2c1` the entry was “inactive”.

The target in a further experiment is Papain (Carica papaya) (UniProt P00784). In words: Primary qHTS assay for inhibitors of the protease papain (AID 1645873).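 Note: papain turnover of Z-FR-AMC read as the AMC fluorescence gain over 10 min.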 The conditions noted are these: papain Z-FR-AMC cleavage, AMC fluorescence; series mostly up to 49.8 µM. Background: Quantitative high-throughput screening tests each substance at several concentrations.
Sequence of Papain (Carica papaya) (P00784 whole entry, looked up): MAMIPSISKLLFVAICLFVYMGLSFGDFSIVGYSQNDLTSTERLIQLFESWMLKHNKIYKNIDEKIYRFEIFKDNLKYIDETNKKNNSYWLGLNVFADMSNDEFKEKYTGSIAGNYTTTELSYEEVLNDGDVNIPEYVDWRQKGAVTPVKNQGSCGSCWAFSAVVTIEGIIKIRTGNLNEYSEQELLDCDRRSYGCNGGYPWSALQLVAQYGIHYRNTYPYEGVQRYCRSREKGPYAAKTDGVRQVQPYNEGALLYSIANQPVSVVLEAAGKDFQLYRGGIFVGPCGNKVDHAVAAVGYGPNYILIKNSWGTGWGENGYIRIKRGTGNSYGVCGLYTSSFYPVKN
Turning to `CC(C)(C)c1ccc(C(O)CCCN2CCC(C(O)(c3ccccc3)c3ccccc3)CC2)cc1` (stereo unspecified), the compound was called inactive.
On to `COC(=O)[C@@H]1[C@H]2C[C@H]3c4[nH]c5ccccc5c4CCN3C[C@@H]2CC[C@@H]1O`, for which the compound was classed as inactive.
`COc1ccc(Cc2nccc3cc(OC)c(OC)cc23)cc1OC`: the result was inactive.

System in the next experiment: not listed separately
In words: Primary qHTS for inhibitors of nuclear receptor binding SET domain protein 2 (NSD2) in an isogenic RCH-ACV NSD2 p.E1099K mutant (9B) (AID 1645876). Note: nearly all actives have a fitted effect of over 70% in size. Note: potency is the fitted concentration of half-maximal effect. Particulars: RCH-ACV (leukaemia line) NSD2 E1099K (9B) viability, CellTiter-Glo, 72 h; series mostly up to 44.9 µM.
In the case of `NS(=O)(=O)c1cccc2c1C(=O)c1cccc(O)c1C2=O`, the Potency was 1.66 µM (active).
Consider `COc1ccc2cc(-c3nc(-c4ccc(S(C)=O)cc4)[nH]c3-c3ccncc3)ccc2c1` (stereo unspecified), for which the Potency is 23.5 µM (active) and 20.5 µM (active).
Consider `NC(=O)c1cccc2[nH]c(-c3ccc([C@H]4CCCN4)cc3F)nc12`, for which the Potency is 14.8 µM (active).
Regarding `CC[C@@]1(O)C[C@H](O[C@H]2C[C@H](N(C)C)[C@H](O[C@H]3C[C@H](O)[C@H](O[C@H]4CCC(=O)[C@H](C)O4)[C@H](C)O3)[C@H](C)O2)c2c(cc3c(c2O)C(=O)c2c(O)cccc2C3=O)[C@@H]1C(=O)OC`, the Potency is 2.63 µM (active).
Consider `Oc1ccc(C2CCN(c3ccnc4ccccc34)CC2)cc1O`, for which the Potency was 13.2 µM (active).
On to `O=C(NCc1ccccc1)c1csc(Nc2ccncn2)n1`, for which the Potency is 11.8 µM (active).
`NC(=O)c1ccc2nc(-c3ccc(Oc4ccc(Cl)cc4)cc3)[nH]c2c1`: the Potency is 14.5 µM (active) and 23.1 µM (active).
As for `COc1ccc(-c2coc3cc(O)cc(O)c3c2=O)cc1`, the Potency was 18.6 µM (active).
Same read-out and setting: with `O=C(Nc1ccccc1-c1cn2c(CN3CCNCC3)csc2n1)c1cnc2ccccc2n1` the figure was 20.5 µM (active) and 7.42 µM (active); with `C=C1C(=O)OC(CCCCCCCC)C1C(=O)O` (stereo unspecified), “inactive”; with `Cc1ccc(Nc2cc(-c3cccc(N4C(=O)c5ccccc5C4=O)c3)ncn2)cc1NS(C)(=O)=O`, 16.6 µM (active).
Turning to `COc1ccc(C2Sc3ccccc3N(CCN(C)C)C(=O)C2OC(C)=O)cc1` (stereo unspecified), the Potency result was “inactive”.
With `CC(C)=CC[C@@H](O)C1=CC(=O)c2c(O)ccc(O)c2C1=O`, the Potency was 23.5 µM (active).
Take `COc1cccc([C@@H](C)NCCCc2ccccc2Cl)c1`: the Potency is 18.6 µM (active).
Take `COCCOC(=O)C1=C(C)NC2=C(C(=O)CC(c3ccccc3OC)C2)C1c1cccc(O)c1` (stereo unspecified): the Potency is 4.68 µM (active) and 3.65 µM (active).
Regarding `COc1cc2nc(-c3ccc(N4CCN(C)CC4)cc3)nc(NCCN3CCOCC3)c2cc1OC`, the Potency is 1.86 µM (active).
The same measure, in the same setting: with `Cc1ccc(F)c(NC(=O)Nc2ccc(-c3cccc4[nH]nc(N)c34)cc2)c1` the figure was 10.5 µM (active); with `COC(=O)[C@@H]1[C@H]2C[C@H]3c4[nH]c5ccccc5c4CCN3C[C@@H]2CC[C@@H]1O`, “inactive”.
For `CC1CCC(C(=O)N(c2cc(C#CC(C)(C)C)sc2C(=O)O)C2CCC(O)CC2)CC1` (stereo unspecified), the Potency was 20.9 µM (active).
As for `CC(C)C(=O)Oc1ccc(CO)cc1[C@H](CCN(C(C)C)C(C)C)c1ccccc1`, the Potency entry was “inactive”.
`NC(CO)(CO)CCc1ccc(Sc2cccc(OCc3ccccc3)c2)cc1Cl`: the Potency is 7.42 µM (active).
On to `COc1cc(N2CCC(N3CCN(C)CC3)CC2)ccc1Nc1ncc(Cl)c(Nc2ccccc2S(=O)(=O)C(C)C)n1`, for which the Potency is 1.29 µM (active) and 3.72 µM (active).
With `CN(C)C1CCN(C(=O)c2ccc(NC(=O)Nc3nc(N4CCOCC4)nc(N4CCOCC4)n3)cc2)CC1`, the Potency was 25.2 nM (active) and 37.2 nM (active).
Still for that read-out and setting: for `c1ccc2c(-c3cnn4cc(-c5ccc(N6CCNCC6)cc5)cnc34)ccnc2c1` the value was 2.63 µM (active); for `N#Cc1ccc(NC(=O)Nc2ccccc2Br)c2n[nH]nc12`, “inactive”.
For the compound `O=c1cc(-c2ccccc2)oc2cc(O)cc(O)c12`, the Potency was 16.6 µM (active).
On the same count and under the same terms, for `COc1ccc2c(Oc3ccc(NC(=O)c4c(C)n(CC(C)(C)O)n(-c5ccccc5)c4=O)nc3)ccnc2c1` the value was “inactive”; for `O=C(O)c1ccc(-c2c[nH]c3ncc(-c4ccccc4)cc23)cc1C1CCCC1`, “inactive”.
